Data on seven molecules can be found in PubChem BioAssay (EPA / NIEHS).

Structures are written as SMILES. Where “and” joins values, the source holds several entries; their conditions need not be identical. Equal entries are not always repeated. Records with an inconclusive call do not appear. Where a structure was tested more than once in an assay, its records may differ in their call. Calls of active or inactive are those of the source. The calls were made as follows: active = hit-call score of the fitted dose curve at least 0.9, where 1 is the maximum; inconclusive = response in the unintended direction; inactive = score below 0.9.

Broadly, the AC50 is the midpoint of the concentration-response curve, whichever way the signal moves.

Sequence of zebrafish Thyroid Hormone Receptor alpha (TRa), thraa (gene 30670) (Q98867 whole entry, looked up, the tested form may be a part): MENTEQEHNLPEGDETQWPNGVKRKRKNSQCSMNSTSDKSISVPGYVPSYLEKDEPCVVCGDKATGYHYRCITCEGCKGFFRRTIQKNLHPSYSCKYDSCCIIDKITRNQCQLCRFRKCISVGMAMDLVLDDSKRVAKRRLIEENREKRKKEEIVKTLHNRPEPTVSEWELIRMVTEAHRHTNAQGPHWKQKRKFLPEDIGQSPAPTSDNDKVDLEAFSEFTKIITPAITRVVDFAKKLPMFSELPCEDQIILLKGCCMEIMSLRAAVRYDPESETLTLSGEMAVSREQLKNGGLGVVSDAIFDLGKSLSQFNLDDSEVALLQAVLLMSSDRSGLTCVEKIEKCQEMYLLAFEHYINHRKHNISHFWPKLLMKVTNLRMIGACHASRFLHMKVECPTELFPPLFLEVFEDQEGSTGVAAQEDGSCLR
Sequence of mouse Peroxisome Proliferator-activated Receptor gamma (PPARg), Pparg (gene 19016) (P37238 whole entry, looked up, the tested form may be a part): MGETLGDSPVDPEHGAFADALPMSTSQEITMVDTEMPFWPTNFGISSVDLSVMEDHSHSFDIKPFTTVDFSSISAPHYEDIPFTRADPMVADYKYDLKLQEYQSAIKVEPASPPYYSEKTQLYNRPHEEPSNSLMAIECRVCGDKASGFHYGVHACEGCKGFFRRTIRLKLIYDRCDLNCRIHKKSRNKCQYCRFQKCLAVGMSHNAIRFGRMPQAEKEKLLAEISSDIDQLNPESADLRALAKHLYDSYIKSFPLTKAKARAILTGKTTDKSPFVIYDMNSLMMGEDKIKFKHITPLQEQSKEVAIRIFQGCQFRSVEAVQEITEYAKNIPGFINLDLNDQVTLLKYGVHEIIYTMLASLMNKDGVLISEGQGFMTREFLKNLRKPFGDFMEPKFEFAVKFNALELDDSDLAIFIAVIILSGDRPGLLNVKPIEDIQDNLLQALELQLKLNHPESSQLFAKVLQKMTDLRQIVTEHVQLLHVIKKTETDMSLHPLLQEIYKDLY
Sequence of Nuclear receptor subfamily 1 group I member 2 (Mus musculus) (O54915 whole entry, looked up, the tested form may be a part): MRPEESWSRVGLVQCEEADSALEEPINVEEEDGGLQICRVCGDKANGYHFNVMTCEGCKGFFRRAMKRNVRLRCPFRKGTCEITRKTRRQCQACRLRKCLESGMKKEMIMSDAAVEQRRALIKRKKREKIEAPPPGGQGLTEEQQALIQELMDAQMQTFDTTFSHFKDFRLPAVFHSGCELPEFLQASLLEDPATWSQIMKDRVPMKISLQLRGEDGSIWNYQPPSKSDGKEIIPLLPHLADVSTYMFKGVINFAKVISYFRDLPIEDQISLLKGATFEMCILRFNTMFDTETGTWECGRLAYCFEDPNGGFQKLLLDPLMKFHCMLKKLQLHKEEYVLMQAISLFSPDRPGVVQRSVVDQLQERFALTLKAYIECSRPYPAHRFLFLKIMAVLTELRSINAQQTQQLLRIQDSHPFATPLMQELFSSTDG

The first assay concerns frog Estrogen Receptor (ER2), gene 100174814. The assay is described as follows: ATG_frER2_XSP2: Attagene TRANS-FACTORIAL Multi-Species (XSP2) HepG2 Assay for frog Estrogen Receptor (ER2) (AID 2283828). In a few lines:
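Cells were transfected with reporter constructs under GAL4-UAS control, dosed with chemicals for 24 h, then lysed for RNA; the frog ER2-driven reporter mRNA was quantified by capillary electrophoresis of labeled PCR fragments, with activity fitted upward from DMSO.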
For `Oc1ccc2cc(SSc3ccc4cc(O)ccc4c3)ccc2c1`, the AC50 is 925 nM (active) and 696 nM (active).
Still for that read-out and setting: then `OCc1cccc(Oc2ccccc2)c1`, with 27.5 µM (active) and 9.21 µM (active); and `BrCc1cccc(Oc2ccccc2)c1`, with 15.7 µM (active) and 10.2 µM (active).
For `Cc1cc(=O)oc2cc(N(C)C)ccc12`, the AC50 was 48.9 µM (active).
With `Clc1ccc(C(c2ccccc2Cl)C(Cl)Cl)cc1` (stereo not drawn), the half-maximal activity concentration (AC50) was 1.34 µM (active) and 1.64 µM (active).
Still for that read-out and setting: then `O=c1c(O)c(-c2ccc(O)cc2)oc2cc(O)cc(O)c12`, with 1.75 µM (active) and 945 nM (active).

The target in the next assay is Peroxisome proliferator-activated receptor gamma (Homo sapiens) (UniProt P37231). Nature of the assay: ATG_hPPARg_XSP2: Attagene TRANS-FACTORIAL Multi-Species (XSP2) HepG2 Assay for human Peroxisome Proliferator-activated Receptor gamma (PPARg) (AID 2283829).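 Also: actives raise reporter mRNA above DMSO so AC50 reflects PPARg activation.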 In a few lines: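 Reporter transcripts were measured by RT-PCR, fluorescent labeling, HpaI digestion and capillary electrophoresis, relative to DMSO, 24 h post-dosing. Transiently transfected HepG2 expressed NR-Gal4 chimeras regulating GAL4-UAS reporters; medium contained 3 nM 6-alpha-fluorotestosterone plus 1.5 nM norgestrel.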
Sequence of Peroxisome proliferator-activated receptor gamma (Homo sapiens) (P37231 whole entry, looked up, the tested form may be a part): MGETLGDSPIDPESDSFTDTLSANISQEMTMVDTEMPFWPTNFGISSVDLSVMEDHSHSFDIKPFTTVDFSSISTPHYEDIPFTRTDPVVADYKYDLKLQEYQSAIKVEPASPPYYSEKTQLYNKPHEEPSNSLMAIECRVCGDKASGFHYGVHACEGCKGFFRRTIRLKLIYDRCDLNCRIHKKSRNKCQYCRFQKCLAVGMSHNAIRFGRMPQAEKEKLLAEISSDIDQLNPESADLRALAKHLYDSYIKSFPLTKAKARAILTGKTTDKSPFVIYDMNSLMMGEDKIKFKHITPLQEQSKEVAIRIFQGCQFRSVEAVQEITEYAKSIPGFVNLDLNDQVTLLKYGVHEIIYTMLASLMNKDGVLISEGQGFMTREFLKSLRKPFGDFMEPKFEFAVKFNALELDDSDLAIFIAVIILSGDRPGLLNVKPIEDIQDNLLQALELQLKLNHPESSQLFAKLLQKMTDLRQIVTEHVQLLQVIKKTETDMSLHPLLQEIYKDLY
With `Oc1ccc2cc(SSc3ccc4cc(O)ccc4c3)ccc2c1`, the AC50 is 4.81 µM (active) and 4.29 µM (active).
With `OCc1cccc(Oc2ccccc2)c1`, the AC50 was 60.3 µM (active) and 36.7 µM (active).
Consider `BrCc1cccc(Oc2ccccc2)c1`, for which the AC50 is 58.6 µM (active) and 35.6 µM (active).
On to `Cc1cc(=O)oc2cc(N(C)C)ccc12`, for which the AC50 was 24.8 µM (active) and 17 µM (active).
With `Clc1ccc(C(c2ccccc2Cl)C(Cl)Cl)cc1` (stereo not drawn), the outcome was inactive.
As for `O=c1c(O)c(-c2ccc(O)cc2)oc2cc(O)cc(O)c12`, the AC50 is 12.5 µM (active) and 7.02 µM (active).

The target of another assay is mouse Peroxisome Proliferator-activated Receptor gamma (PPARg), Pparg (gene 19016) (UniProt P37238). Nature of the assay: ATG_mPPARg_XSP2: Attagene TRANS-FACTORIAL Multi-Species (XSP2) HepG2 Assay for mouse Peroxisome Proliferator-activated Receptor gamma (PPARg) (AID 2283830).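 Also: hits are gains in reporter mRNA above DMSO so AC50 marks activation.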 In a few lines:
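Multiplexed TRANS reporter readout: after 24 h chemical exposure of transfected HepG2 cells (with 3 nM 6-alpha-fluorotestosterone, 1.5 nM norgestrel present), RNA reverse-transcribed, amplified, 6-FAM-labelled and resolved by capillary electrophoresis; mouse PPARg-Gal4 induction scored against DMSO.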
On to `Oc1ccc2cc(SSc3ccc4cc(O)ccc4c3)ccc2c1`, for which the AC50 was 7.19 µM (active) and 5.11 µM (active).
The same measure, in the same setting: then `OCc1cccc(Oc2ccccc2)c1`, with 40.6 µM (active) and 34.9 µM (active); and `BrCc1cccc(Oc2ccccc2)c1`, with 66.6 µM (active) and 39 µM (active); and `Cc1cc(=O)oc2cc(N(C)C)ccc12`, with 33.5 µM (active) and 27.8 µM (active).
On to `Clc1ccc(C(c2ccccc2Cl)C(Cl)Cl)cc1` (stereo not drawn), for which the outcome was inactive.
Turning to `O=c1c(O)c(-c2ccc(O)cc2)oc2cc(O)cc(O)c12`, the AC50 is 12 µM (active).

The target in another assay is Nuclear receptor subfamily 1 group I member 2 (Mus musculus) (UniProt O54915). The assay is described as follows: ATG_mPXR_XSP2: Attagene TRANS-FACTORIAL Multi-Species (XSP1) HepG2 Assay for mouse Pregnane X Receptor (PXR) (AID 2283831). In a few lines:
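Reporter transcripts measured after 24 h dosing by RT-PCR with 6-FAM labelling, HpaI digestion and capillary electrophoresis. Transiently transfected HepG2 with NR-Gal4 chimeras; increase over DMSO baseline scored.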
Turning to `Oc1ccc2cc(SSc3ccc4cc(O)ccc4c3)ccc2c1`, the AC50 is 36.2 µM (active) and 20.8 µM (active).
Take `OCc1cccc(Oc2ccccc2)c1`: the half-maximal activity concentration (AC50) is 57.4 µM (active) and the outcome was inactive.
Turning to `BrCc1cccc(Oc2ccccc2)c1`, the AC50 is 27.7 µM (active) and the outcome was inactive.
Consider `Cc1cc(=O)oc2cc(N(C)C)ccc12`, for which the AC50 is 4.03 µM (active) and 6.44 µM (active).
Same read-out and setting: the same measure for `CCCCC(CC)COC(=O)c1ccc(O)cc1` (stereo not drawn): 56.4 µM (active); for `Clc1ccc(C(c2ccccc2Cl)C(Cl)Cl)cc1` (stereo not drawn): 5.19 µM (active) and 5.09 µM (active).
For `O=c1c(O)c(-c2ccc(O)cc2)oc2cc(O)cc(O)c12`, the molecule was called inactive.

The next assay addresses zebrafish Thyroid Hormone Receptor alpha (TRa), thraa (gene 30670) (UniProt Q98867). The assay is described as follows: ATG_zfTRa_XSP2: Attagene TRANS-FACTORIAL Multi-Species (XSP1) HepG2 Assay for zebrafish Thyroid Hormone Receptor alpha (TRa) (AID 2283832).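 Also: actives raise zebrafish TRa-Gal4 reporter transcript above DMSO baseline.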 The procedure, abridged: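 Readout is reporter mRNA induction, quantified by RT-PCR and capillary electrophoresis with fluorescent labelling, after 24 h compound exposure of transiently transfected HepG2 cells carrying NR-Gal4 chimera reporters. Activity fitted upward relative to DMSO.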
For the molecule `Oc1ccc2cc(SSc3ccc4cc(O)ccc4c3)ccc2c1`, the AC50 was 156 µM (active) and the call was inactive.
`OCc1cccc(Oc2ccccc2)c1`: the result was inactive.
Regarding `BrCc1cccc(Oc2ccccc2)c1`, the molecule was classed as inactive.
Turning to `Cc1cc(=O)oc2cc(N(C)C)ccc12`, the call was inactive.
Regarding `CCCCC(CC)COC(=O)c1ccc(O)cc1` (stereo not drawn), the molecule was classed as inactive.
